Pf Dd2 growth: Plasmodium falciparum Dd2 growth inhibition; P. falciparum Dd2 growth, SYBR Green, 72 h; Potency, µM (titrated, usually from 28.9 µM), for inactives: at the top dose activity, negative = inhibition, most hits filed as inhibitors; actives 4.3% (n = 120,000); AID 1347417; active = well fitted inhibition curve with a large enough effect;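 also: plate controls were DMSO vehicle for no effect and reference drug for full effect; nearly all actives have a fitted effect of over 65% in size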
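Infected erythrocytes (Dd2, 0.3% parasitemia, 2.5% hematocrit final) are added to compound in RPMI-1640/Albumax II medium, grown 72 h at 37C in low oxygen, then lysed with saponin/Triton-X containing SYBR Green and read by fluorescence.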
Numbers without * were called inactive; i = inactive; [ ] = dose if it differs, or a comment. Only a selection was taken, and hits are over-represented in it overall. Potency is read from the fitted curve at half-maximal effect.

SMILES	Pf Dd2 growth
CCOc1ccccc1CN1CCC2(CC1)Cc1ccccc1CNC2=O	-13%
Cc1ccc(CC(=O)NCc2nnc3cc(-c4nc(C(C)C)no4)ccn23)cc1	i
CCOCCOC1CCN(C(=O)Nc2ccc3c(c2)OCCO3)CC1	8%
COc1ccc(CN[C@H]2C[C@@H](Cc3cc(CN4CCOCC4)on3)C2(C)C)cc1	-29%[44.1 µM]
COc1cccc(C(=O)Nc2ccc3ncnc(N4CCCCC4)c3c2)c1	i
O=C(NC1CCN(c2ccc(F)cc2)C1=O)c1ccccc1Cl (stereo not drawn)	-8%
COCCn1cnc2ccc(-c3cccc(O)c3)nc2c1=O	-8%[44.1 µM]
Cc1oc(-c2ccccc2)nc1CN1CCCC(C(=O)NCCc2noc(-c3ccccc3)n2)C1 (stereo not drawn)	i
COc1ccc(N2CCN(C(CNC(=O)CC(C)C)c3ccc4c(c3)OCO4)CC2)cc1 (stereo not drawn)	5.6µM*
COc1ccc(N2CCN(C(=O)CSCc3ccc(C)cc3)CC2)cc1	-15%
Cc1cccc(CNC(=O)C2CC(c3ccc(F)c(C)c3)CN(C(=O)c3ccccc3)C2)c1 (stereo not drawn)	-1%
O=C(Nc1ccc2c(c1)OCCO2)N1CCC(Cc2nc(-c3cccnc3)n[nH]2)C1 (stereo not drawn)	3.5µM*
COCCNC(=O)[C@@H]1CCC[C@@H](NC(=O)CC(C)C)CN(C)C(=O)C1	24%[44.1 µM]
Cc1cc(C)cc(Nc2cc(-c3ccccc3)nc(C)n2)c1	11µM*
O=C(O)C1CCc2nnc(C3CCCN(C(=O)Cc4ccccc4)C3)n21 (stereo not drawn)	i
Cc1cc(C(=O)N2C[C@@H](C)[C@@](C)(O)C2)cc(S(N)(=O)=O)c1C	-5%
Cc1ccc(-c2cc(-c3ccc(=O)[nH]c3)c3cncn3c2)cn1	47%[44.1 µM]
O=C(NC1CCN(c2cc(-c3ccc(F)cc3)[nH]n2)CC1)c1ccncc1	-20%
CC(C)CNC(=O)[C@H]1CCC[C@H]1NC(=O)c1ccncc1	15%
CCc1cc(NC(CCO)c2ccccc2)n2nc(C)c(C)c2n1 (stereo not drawn)	-29%
Cc1ccc(C2(O)CCN(C(=O)c3ccc4ncccc4c3)CC2)nc1	4µM*
Cc1[nH]c2ccccc2c1C1(O)C(=O)N(Cc2ccccc2)c2ccc(Cl)cc21 (stereo not drawn)	10µM*
O=C(NC1CC1)C1COC2(CCN(C(=O)c3cccc(Cl)c3)CC2)N1C(=O)c1ccc(F)cc1 (stereo not drawn)	i
CCOC(=O)c1cnc2c(ccc3ccccc32)c1Nc1ccc(C(C)=O)cc1	5µM*
COc1ccc(CC(=O)N2CCC(c3n[nH]c(=O)n3Cc3ccc(F)cc3)CC2)cc1	i
SMILES	Pf Dd2 growth
N#Cc1ccccc1S(=O)(=O)N[C@H]1CO[C@H]2[C@@H]1OC[C@H]2OC(=O)NC1CCCCC1	-20%
COc1ccc(Cc2nc3ccc(C(=O)NCCN4CCOCC4)cc3o2)cc1	-6%
CCN(CC)CCNCc1ccc(-c2ccccc2)o1	3.2µM*
CC(=O)N1CCN(C(=O)C2(C)CCc3cnc(Nc4ccccc4)nc32)CC1 (stereo not drawn)	21%[44.1 µM]
CC(C)NC(=O)[C@H]1O[C@H](CCN2CCN(c3ccc(F)cc3)CC2)CC[C@@H]1O	i
Cc1nn(CCC#N)c(C)c1[C@@H]1C=C[C@@H](NC(=O)Nc2ccccc2)C1	-16%[44.1 µM]
O=C(Nc1cc2c(cc1C(=O)c1ccccc1Cl)OCCO2)c1ccc(Br)cc1	13%
COc1ccc(CN2CCC3(CN[S+](=O)([O-])c4ccccc4N3)C2)cc1 (stereo not drawn)	i
COc1ccccc1CNC(=O)[C@H]1C[C@@H](O)[C@H](O)[C@@H]2N=C(Nc3ccc(C)cc3)S[C@@H]21	i
Cc1ccc(C2Cn3nnc(C(=O)N4CCN(C(=O)c5ccccc5)CC4)c3CO2)cc1 (stereo not drawn)	i
CCN(CC)C(=O)c1sc(NC(=O)C(C)Sc2nc(-c3ccccc3)cc(C(F)(F)F)n2)c(C(=O)OC)c1C (stereo not drawn)	0.35µM*
COc1cc(=O)n2c(c1C(=O)Nc1cc(F)cc(F)c1)CCCC2	4%
CCCNc1cc(N2CCC(CCC(=O)NCC3CC3)CC2)ncn1	i
COc1cc(C(=O)NCCSc2c(C)[nH]c3ccccc23)cc(OC)c1OC	-21%
CCn1ncc(NC(=O)Cn2ncc3cc(-c4cccc(C#N)c4)ccc32)n1	-16%
COCCNC(=O)c1ccc2c(c1)N(C)C(CC(=O)N1CCNC(=O)C1)CO2 (stereo not drawn)	-19%
COc1ccc(C(=O)N2CCC(Oc3cccnc3)C2)cc1 (stereo not drawn)	-4%
O=C(c1ccccc1Cl)N1CCC2(CC1)C(=O)NCN2Cc1ccc(Cl)cc1	-24%
Cc1ccc(C(=O)N2CC(C(=O)NCCc3ccncc3)C3(CCOCC3)C2)cc1F (stereo not drawn)	4%
COc1ccc(-c2ccc3c(c2)C(=O)N2CC[C@H](NS(=O)(=O)c4cccs4)[C@H]2C(=O)N3)cc1	11µM*
O=C(COc1ccc(F)cc1)N1CCCC(n2cc(-c3nc(C4CC4)no3)nn2)C1 (stereo not drawn)	-12%
CCCCn1cc(S(=O)(=O)c2ccc(F)cc2)c(=O)c2ccccc21	18%
C[C@@H]1CN(C(=O)c2cnn(C)c2)CC[C@@]1(O)C1CCOCC1	-16%
COc1ccc(OC)c(S(=O)(=O)N2CCCC(Cn3c(C)nc4cccnc43)C2)c1 (stereo not drawn)	i
O=C(Cn1ccn2nc(-c3ccc(F)cc3)c(CO)c2c1=O)Nc1cccc(Cl)c1	-12%
SMILES	Pf Dd2 growth
Cc1cccc(NC(=O)Cn2c(-c3ccc(F)cc3)nc(C)c(CCO)c2=O)c1C	i
CCC1=C(C(=O)OC)C(c2cccc(C)c2)N2C(CC(=O)N3CCOCC3)=CSC2=N1 (stereo not drawn)	-29%
COc1cccc(-c2cc(-c3nc(C4CC(=O)N(C5CCCCC5)C4)no3)[nH]n2)c1 (stereo not drawn)	5µM*
O=C(NCc1ccccc1)C1COC2(CCN(C(=O)c3ccco3)CC2)N1C(=O)c1ccco1 (stereo not drawn)	i
CCCNC(=O)NC[C@@H]1C=C(C)[C@H](Cc2nc3ncccc3[nH]2)C[C@H]1C(C)C	i
O=C(c1ccsc1)N1CCC2(CC1)N=C(c1ccc(Cl)cc1)NO2	i
CCCc1nc(C(=O)N(C)Cc2cnn(-c3ccccc3C)c2)cs1	2%
Cc1csc(CN(C)C(=O)CN2C[C@@H]3CC[C@H](CC2=O)N3)n1	4%
Cc1ccc(C)c(CN2C(=O)c3ccccc3Sc3ccc(C(=O)NCc4ccco4)cc32)c1	11µM*
CCOC(=O)C1=C(C)N=C2SC=C(CC(=O)Nc3cccc(OC)c3)N2C1c1cccc(OC)c1 (stereo not drawn)	11µM*
CC(=O)N1Cc2ccccc2CC2(CCN(C)CC2)C1	-21%[44.1 µM]
Cc1ccc(C(=O)NC2CCCN(c3cc(-c4ccc(Cl)cc4)[nH]n3)C2)cn1 (stereo not drawn)	-9%
CC1CCCCN1CCCNC(=O)Cn1ncc2c3ccccc3n(Cc3ccccc3F)c2c1=O (stereo not drawn)	5µM*
COc1ccc(C2Cn3nnc(C(=O)N4CCC(C(=O)NC5CC5)CC4)c3CO2)cc1 (stereo not drawn)	-16%
CCN1CCN(c2cc(C)c3cc(NC(=O)/C=C/c4cccc(Cl)c4)ccc3n2)CC1	3.2µM*
